KCNQ2 inh: inhibitors of rat KCNQ2 potassium channel | 1.1% of 310,000 active | O88943 | B-score at 10 µM | CHO-K1 KCNQ2, FluxOR thallium flux, 20 min; active compounds read low | AID 2156;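 active = fluorescence ratio B-score at most minus 3 library SDs, with starting brightness B-score within 2 library SDs, cut at about -5.5 in these data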
Target sequence (O88943 whole entry, looked up): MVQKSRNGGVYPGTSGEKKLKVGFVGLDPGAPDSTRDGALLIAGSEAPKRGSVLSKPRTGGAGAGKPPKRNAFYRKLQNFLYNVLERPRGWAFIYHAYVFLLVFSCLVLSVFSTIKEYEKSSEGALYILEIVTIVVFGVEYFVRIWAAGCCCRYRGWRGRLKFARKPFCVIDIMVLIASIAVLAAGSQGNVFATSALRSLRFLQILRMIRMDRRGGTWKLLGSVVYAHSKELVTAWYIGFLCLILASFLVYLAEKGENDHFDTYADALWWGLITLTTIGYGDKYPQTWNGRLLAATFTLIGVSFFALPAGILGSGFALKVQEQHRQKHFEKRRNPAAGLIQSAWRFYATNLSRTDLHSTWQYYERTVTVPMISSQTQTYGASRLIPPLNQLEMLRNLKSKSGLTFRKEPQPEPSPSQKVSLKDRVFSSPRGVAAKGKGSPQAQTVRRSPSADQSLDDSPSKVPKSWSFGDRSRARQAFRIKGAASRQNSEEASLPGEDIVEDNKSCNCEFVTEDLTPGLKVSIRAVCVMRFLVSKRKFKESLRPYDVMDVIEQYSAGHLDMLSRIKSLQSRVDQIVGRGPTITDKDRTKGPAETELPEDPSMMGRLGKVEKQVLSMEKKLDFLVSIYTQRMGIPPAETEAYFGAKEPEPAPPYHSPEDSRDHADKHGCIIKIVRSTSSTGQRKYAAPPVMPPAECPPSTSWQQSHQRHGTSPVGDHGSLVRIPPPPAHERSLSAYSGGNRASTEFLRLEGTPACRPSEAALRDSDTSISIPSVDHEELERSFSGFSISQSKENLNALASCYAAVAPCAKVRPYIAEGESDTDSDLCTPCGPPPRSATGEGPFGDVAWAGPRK
KCNQ2 enhance: potentiators of rat KCNQ2 potassium channel | O88943 | 0.54% of 310,000 active | AID 2239 | B-score at 10 µM | CHO-K1 KCNQ2, FluxOR thallium flux fluorescence; active compounds read high;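 active = fluorescence ratio B-score at least 3 SD of library B-scores, with initial fluorescence B-score within 3 of them, cut at about 5.3 in these data; same plate scores as AID 2156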;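 note: B-score of peak minus minimum over baseline fluorescence ratio after K+ and Tl+ stimulus; positive B-score means potentiation of KCNQ2 with more thallium influx and brighter signal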
Kir21 confirm: confirmation of mouse Kir2.1 potassium channel inhibitors; shares compounds with KCNQ2 enhance; Kir2.1-expressing cells, FluxOR thallium flux fluorescence; active compounds read low; Tl flux remaining, % of negative control (active compounds read low), % at 10 µM; 41% of 2,300 active;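 active = Primary-screen hit whose thallium flux fell at least 3 control SD below untreated wells in both duplicates, with normal baseline fluorescence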
HEK293 Tl flux: counter-screen for Kir2.1 inhibitors: effect in parental HEK293 cells. shares compounds with KCNQ2 enhance. FluxOR thallium flux fluorescence; 0% = unstimulated blank wells. FluxOR signal as % of negative control (100 = no effect), % at 10 µM. 19% of 2,300 active. AID 2105;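 active = dye signal at least 3 control SD above or below untreated wells in both duplicates, raw fluorescence within 3, either direction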;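 note: percent is based on the flux ratio of peak minus minimum fluorescence over baseline F0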
CHO-K1 ctr: parental CHO-K1 activity in KCNQ2 potentiator counter-screen. shares compounds with KCNQ2 enhance. parental CHO-K1 cells, FluxOR thallium flux fluorescence; zero = vehicle mean+3SD, 100% = vehicle-minus-blank window. activity increase over 3SD of controls, % at 10 µM. 43% of 1,200 active;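 active = signal rise of at least 3 SD above the untreated control mean, in both duplicate wells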;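 note: counter screen of KCNQ2 potentiator hits so any rise reflects channel-independent effects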
KCNQ1 pot spec: selectivity of KCNQ2 potentiators: effect on human KCNQ1; shares compounds with KCNQ2 enhance; CHO KCNQ1 stable, FluxOR thallium flux fluorescence; beyond 3SD, as % of vehicle-control signal; activation over 3SD threshold, % at 10 µM; 28% of 1,200 active; AID 2283;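 active = fluorescence ratio rise of at least 3 SD of vehicle wells above their mean, in both replicate wells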
KCNQ2 pot confirm: confirmation of rat KCNQ2 potassium channel potentiators | shares compounds with KCNQ2 enhance | CHO-KCNQ2 cells, FluxOR thallium flux fluorescence | potentiation, less the hit threshold, % at 10 µM | 68% of 1,200 active | AID 2287;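 active = fluorescence ratio rising 3 SD or more over the vehicle control mean in both replicates, plus primary screen hit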;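 note: peak minus minimum thallium fluorescence divided by baseline after K/Tl stimulus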
Kir21 spec: mouse Kir2.1 off-target activity of KCNQ2 potentiators | shares compounds with KCNQ2 enhance | HEK293 Kir2.1, FluxOR thallium flux fluorescence | activity over 3SD threshold, % at 10 µM | 2% of 1,200 active | AID 2345;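 active = fluorescence ratio rise of at least 3 SD above the vehicle-control mean, seen in both replicates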
KCNQ2 W236L MoA: KCNQ2 potentiators acting on retigabine-insensitive rat KCNQ2 W236L mutant; shares compounds with KCNQ2 enhance; current increase over 3SD of negative controls (%), active compounds read high, % at 25 µM; CHO KCNQ2-W236L, automated patch clamp current; 10% of 940 active;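 active = current increase at least 3 SD of the untreated controls above them in both duplicate recordings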
Of the large screens only hits and unclear results are named; the others gave an inactive call (follow-up assays come after a bar, where shown). Most compounds without a hit are left out; they make up all but 1.6% or so of the library.

COc1ccccc1-c1nc(=S)c(C(C)=O)c(C)[nH]1	none
CC1=NN(C(=O)c2ccc(Cl)cc2)C(O)(c2ccccc2)C1 (configuration not stated)	KCNQ2 enhance 20.3 | Kir21 confirm inactive | HEK293 Tl flux inactive | CHO-K1 ctr inactive | KCNQ1 pot spec inactive | KCNQ2 pot confirm inactive | Kir21 spec inactive | KCNQ2 W236L MoA inactive
Clc1cc(Cl)c(OCCCCn2cncn2)c(Cl)c1	none
O=C(Nc1nc(-c2ccccc2)cs1)C1CCCCN1S(=O)(=O)c1ccccc1 (configuration not stated)	none (no result: KCNQ2 enhance)
COc1ccccc1CNCC(O)(c1ccc(F)cc1)c1ccc(F)cc1	none (no result: KCNQ2 enhance) | Kir21 confirm 53.0% | HEK293 Tl flux inactive
Cc1cccc2c(C(=O)O)cc(-c3cccnc3)nc12	none
Cc1cc(C)c(OCCCNCc2ccccc2)c(Br)c1	none (no result: KCNQ2 enhance) | Kir21 confirm 12% | HEK293 Tl flux inactive
CCOC(=O)N1CCN(c2nc(C)c3c(n2)CC(C)CC3=O)CC1 (configuration not stated)	none
CC(=O)NC(=S)Nc1cccc(S(=O)(=O)NC2=NCCC2)c1	none
CC(c1ccco1)N(C(=O)CSc1ccc(Br)cc1)c1ccccn1 (configuration not stated)	none (no result: KCNQ2 enhance) | Kir21 confirm 69% | HEK293 Tl flux inactive
Cc1c(C(=O)C(=O)N2CC=C(c3ccccc3)CC2)c2ccccc2n1C	none (no result: KCNQ2 enhance)
Cc1ccc(-c2cc(C(=O)NCCCN3CCOCC3)c3ccccc3n2)cc1	none
CCCc1ccc(C(=O)/C=C/N(C)C)cc1	none (no result: KCNQ2 enhance)
O=C(c1ccccn1)N(Cc1ccco1)C1(C(=O)NC2CCCC2)CCCCC1	none (no result: KCNQ2 enhance)
CCCc1nc2oc3c(Cl)ncnc3c2c2c1CCCC2	none
O=C(O)CCSc1ncnc2sc(-c3ccccc3)cc12	KCNQ2 enhance 9.6 | Kir21 confirm inactive | HEK293 Tl flux 198% | CHO-K1 ctr 17 | KCNQ1 pot spec 3.1 | KCNQ2 pot confirm 33 | Kir21 spec inactive | KCNQ2 W236L MoA 16%
Cc1ccc(NC(=S)NCc2cccs2)cc1	KCNQ2 enhance 8.9 | Kir21 confirm inactive | HEK293 Tl flux inactive | CHO-K1 ctr inactive | KCNQ1 pot spec inactive | KCNQ2 pot confirm 14 | Kir21 spec inactive | KCNQ2 W236L MoA inactive
CCOc1ccccc1CN1CCN(Cc2ccon2)CC1CCO (configuration not stated)	none
c1ccc(Cn2nnnc2CN2CCN(c3ncccn3)CC2)cc1	none
COc1ccc(-c2csc(NC(=S)NC(=O)c3ccco3)n2)cc1	none
COc1ccccc1CNCC(c1ccccc1)c1ccccc1	none (no result: KCNQ2 enhance) | Kir21 confirm 48% | HEK293 Tl flux inactive
Cn1c(CNC(=O)CNC(=O)c2ccccc2)cc(=O)n(C)c1=O	none (no result: KCNQ2 enhance)
Cn1cnnc1SCC(=O)Nc1ccc(Cl)c(S(=O)(=O)N2CCOCC2)c1	none
COc1ccc(C(=S)N2CCN(c3cccc(Cl)c3)CC2)cc1	none (no result: KCNQ2 enhance)
CCOC(=S)SCC(=O)Nc1ncc(C)s1	none (no result: KCNQ2 enhance)
CC(=O)/C(=N\Nc1ccccc1)Sc1cccc2cccnc12	none (no result: KCNQ2 enhance)
C=CCc1ccc(OCC(O)CN2CCc3ccccc3C2)c(OC)c1 (configuration not stated)	none (no result: KCNQ2 enhance) | Kir21 confirm 30.5% | HEK293 Tl flux inactive
O=C1c2cccnc2C(=O)N1Cc1ccc(S(=O)(=O)N2CCOc3ccc(Cl)cc32)cc1	none
CCCCCCCOC(=O)C[N+](C)(C)CCOC1CC2CCC1(C)C2(C)C (configuration not stated)	none (no result: KCNQ2 enhance) | Kir21 confirm 15.5% | HEK293 Tl flux inactive
CCCCn1c(=O)[nH]c(=O)c2c1ncn2Cc1ccco1	none
CCN(CC(=O)NCCCN1CCOCC1)S(=O)(=O)c1ccc(F)cc1	none (no result: KCNQ2 enhance)
COC(=O)CCC(=O)N1CCCC(CO)(Cc2ccccc2C)C1 (configuration not stated)	none
COCCCNC(=O)CC(NS(=O)(=O)c1ccc(Cl)cc1)c1ccc(OC)cc1 (configuration not stated)	none
Cc1ccc2nsnc2c1S(=O)(=O)Nc1cccc2nsnc12	KCNQ2 enhance 6.13 | Kir21 confirm inactive | HEK293 Tl flux 237.5%
Cc1cc(N/N=C/c2ccccc2[N+](=O)[O-])nc(-n2nc(C)cc2C)n1	KCNQ2 enhance 5.42 | Kir21 confirm inactive | HEK293 Tl flux inactive | CHO-K1 ctr inactive | KCNQ1 pot spec inactive | KCNQ2 pot confirm inactive | Kir21 spec inactive
COCCCNC(=O)c1ccc2c(c1)OCO2	none (no result: KCNQ2 enhance)
Cc1occc1C(=O)NC(C)CCc1ccccc1 (configuration not stated)	none
COC(=O)CSc1[nH]c2ccc(F)cc2c1[N+](=O)[O-]	KCNQ2 enhance 6.37 | Kir21 confirm inactive | HEK293 Tl flux inactive | CHO-K1 ctr inactive | KCNQ1 pot spec inactive | KCNQ2 pot confirm 28.9 | Kir21 spec inactive | KCNQ2 W236L MoA 38.1%
O=C(CSc1ccc(Br)cc1)NCC(c1cccs1)N1CCOCC1 (configuration not stated)	KCNQ2 enhance 6.81 | CHO-K1 ctr inactive | KCNQ1 pot spec inactive | KCNQ2 pot confirm 7.9 | Kir21 spec inactive | KCNQ2 W236L MoA inactive
CC(C)c1cc(Br)ccc1OCCCN1C(=O)NC(C)(C)C1=O	none (no result: KCNQ2 enhance) | Kir21 confirm inactive | HEK293 Tl flux inactive
O=c1[nH]nnc2c1sc1nc(N3CCOCC3)c3c(c12)CCCC3	none
O=C(O)c1ccc(NNC(=S)Nc2cc(C(F)(F)F)ccc2Cl)cc1	none (no result: KCNQ2 enhance)
C/C(=N/NC(=O)c1cc(-c2ccccc2)nc2c(Cl)cccc12)c1cccnc1	none (no result: KCNQ2 enhance)
Cc1cc(NC(=O)CCC(=O)N(c2ccc(F)cc2)C(C(=O)NC2CCCC2)c2cccnc2)no1 (configuration not stated)	none
COc1cccc(NC(=O)Cn2c(=O)n(C)c(=O)c3sc4c(c32)COC(C)(C)C4)c1	none (no result: KCNQ2 enhance)
CSc1nnc(NC(=O)c2nc(S(=O)(=O)Cc3ccccc3)ncc2Cl)s1	KCNQ2 enhance 14 | Kir21 confirm inactive | HEK293 Tl flux inactive | CHO-K1 ctr 23 | KCNQ1 pot spec 18 | KCNQ2 pot confirm 83 | Kir21 spec inactive | KCNQ2 W236L MoA 32%
COc1ccc(S(=O)(=O)N2CCCCCC2)cc1NC(=O)c1c2c(nc3ccccc13)CCN(Cc1ccccc1)C2	none (no result: KCNQ2 enhance)
CCOC(=O)c1c(NC(=O)CSc2ncnc3[nH]ncc23)sc2c1CCC(C)C2 (configuration not stated)	none
CS(=O)(=O)N(CC(=O)N1CCCCC1)C1CCCCC1	KCNQ2 enhance 13 | Kir21 confirm inactive | HEK293 Tl flux inactive | CHO-K1 ctr inactive | KCNQ1 pot spec inactive | KCNQ2 pot confirm inactive | Kir21 spec inactive

Source: PubChem
